Bioassay records from PubChem.
ABHD5 PLIN5 PPI: inhibitors of human ABHD5-perilipin-5 interaction | Q00G26+Q8WTS1 | Split G. princeps luciferase complementation, luminescence, 4 h | inhibition, % at 4 µM | hit rate 0.78% among 360,000;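 active means inhibition above the mean inhibition across every tested compound plus 3 SD, cut at about 22% in these data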;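 further: 0% = DMSO only wells and the 100% control is not disclosed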
Target sequence (Q00G26 whole entry, looked up): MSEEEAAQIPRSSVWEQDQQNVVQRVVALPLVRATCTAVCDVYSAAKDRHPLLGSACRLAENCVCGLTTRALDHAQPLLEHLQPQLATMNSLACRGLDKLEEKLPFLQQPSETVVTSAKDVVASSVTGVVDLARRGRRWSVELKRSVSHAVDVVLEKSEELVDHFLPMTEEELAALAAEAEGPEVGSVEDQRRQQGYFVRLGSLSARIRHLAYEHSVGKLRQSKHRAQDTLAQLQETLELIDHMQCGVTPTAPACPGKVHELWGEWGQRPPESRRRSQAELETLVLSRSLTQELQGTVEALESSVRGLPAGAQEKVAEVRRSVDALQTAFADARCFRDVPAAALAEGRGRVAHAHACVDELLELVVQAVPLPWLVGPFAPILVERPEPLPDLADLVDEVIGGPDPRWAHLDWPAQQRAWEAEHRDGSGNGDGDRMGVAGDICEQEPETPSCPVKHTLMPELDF
Target sequence (Q8WTS1 whole entry, looked up): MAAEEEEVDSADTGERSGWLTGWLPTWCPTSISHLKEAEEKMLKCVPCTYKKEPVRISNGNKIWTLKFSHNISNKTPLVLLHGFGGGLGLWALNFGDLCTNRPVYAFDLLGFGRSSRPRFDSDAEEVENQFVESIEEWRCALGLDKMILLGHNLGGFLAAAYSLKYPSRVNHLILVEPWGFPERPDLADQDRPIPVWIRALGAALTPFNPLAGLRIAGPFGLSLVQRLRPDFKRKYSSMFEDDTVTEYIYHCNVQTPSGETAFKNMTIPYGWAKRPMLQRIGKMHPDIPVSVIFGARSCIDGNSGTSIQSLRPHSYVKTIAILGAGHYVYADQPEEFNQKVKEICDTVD
Mdm2 MdmX PPI: inhibitors of human Mdm2/MdmX interaction; SaOS-2 split-luciferase Mdm2/MdmX complementation, luminescence; hit rate 3% among 330,000; inhibition, % at 8 µM; AID 485346;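 active means inhibition of at least 50% at 8 µM in the primary screen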
KKLEB tox: CF airway cell cytotoxicity counter-screen | KKLEB CF airway cells viability, ATPlite luminescence, overnight; active compounds read low; cells stimulated with P. aeruginosa culture filtrate | activity change (cytotoxicity), % at 5 µM | hit rate 0.36% among 360,000 | AID 602141;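 active means corrected activity change at or below -50% at 5 µM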
CF NFkB inh: blocks PAF-induced NF-kB reporter in cystic fibrosis cells; KKLEB NF-kB-GFP reporter, GFP fluorescence overnight; inhibition, % at 5 µM; hit rate 0.86% among 360,000; AID 588850;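 active means at least 50% inhibition at 5 µM, scaled per plate between neutral and stimulator controls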;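 further: PAF is a Pseudomonas aeruginosa culture filtrate used as stimulus; plate controls were PAF-stimulated DMSO wells for no effect and unstimulated DMSO wells for full effect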
Peg3 prom inh: Peg3 promoter activity inhibition. HeLa PEG-Prom luciferase reporter, luminescence, overnight. inhibition, % at 20 µM. hit rate 1.7% among 360,000;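 active means inhibition of at least 50% at 20 µM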
HIF-2a block: inhibitors of HIF-2a; hit rate 0.72% among 360,000; AID 624352; 786-0 RCC cells HIF-2a reporter, luciferase luminescence, overnight; inhibition, % at 18.8 µM;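 active means inhibition of the luminescence signal of 40% or more relative to plate controls, in a single-dose primary screen at 18.75 µM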
Mdm2-MdmX conf: human Mdm2/MdmX binding inhibition, confirmed; shares compounds with Mdm2 MdmX PPI; luminescent assay; inhibition, % at 8 µM; hit rate 55% among 10,000; in the data active means inhibition above about 40%
FLuc counter: inhibits full-length luciferase, flagging false Mdm2/MdmX hits; SaOS-2 full-length luciferase counterscreen, luminescence; shares compounds with Mdm2 MdmX PPI; inhibition, % at 8 µM; hit rate 77% among 6,200;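 active means mean inhibition at 8 µM reaching about 37%, which flags the compound as non-specific, limit read from the data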;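 further: p53-null SaOS-2 cells with luciferase driven by a doxycycline-inducible promoter; compound on cells about two nights before reading with doxycycline added after day one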
Starred values were filed as active, the others as inactive; / = no result given. Sampled rows, rich in hits. Any-hit rate of the full collection: about 4.6%.

SMILES	ABHD5 PLIN5 PPI	Mdm2 MdmX PPI	KKLEB tox	CF NFkB inh	Peg3 prom inh	HIF-2a block	Mdm2-MdmX conf	FLuc counter
COC(=O)[C@@]12C[C@@H](CC(=O)N3CCN(C(=O)C4CC4)CC3)C(=O)N(Cc3cccc4ccccc34)C1=CCC(C)(C)C2	11	/	/	/	/	11	/	/
Cc1ccc(C)c(NC(=S)N=Nc2c(O)n(C)c3ccc(S(=O)(=O)N4CCOCC4)cc23)c1	-2	67*	-4	-14	34	22	45*	59*
Cc1cccc(NC(=O)c2nc[nH]c2C(=O)N[C@H](C)c2ccccc2)c1	-11	57*	18	6	30	9	38	50*
O=c1n(Cc2ccccc2)c(O)c2n1Cc1ccccc1N=C2c1ccc(C(F)(F)F)cc1	-4	/	-25	-10	28	17	/	/
CCn1c(=S)sc2c(=O)n(-c3ccccc3)c(SC)nc21	0	21	4	7	19	27	/	/
Cc1ccc(Cn2cc(CN3CC(N4CCN(C5CCN(C)CC5)CC4)CS3(=O)=O)nn2)cc1 (stereo not drawn)	7	/	/	/	/	-1	/	/
COc1ccc(C(=O)O/N=C(\N)c2ccc(Br)cc2)cc1	-5	96*	-3	-11	-252	-160	36	158*
COc1ccc(C(=O)Nc2nc3ccccc3[nH]2)cc1OC	-10	-49	6	-19	-304	-212	/	/
CN(C(=O)c1cccc(NC(=O)Cc2ccc([N+](=O)[O-])cc2)c1)C1CC1	5	3	-7	-2	18	8	/	/
COc1cc(OC)c(C(=O)OCC(=O)NC23CC4CC(CC(C4)C2)C3)cc1OC	1	-3	-13	-12	7	2	/	/
C[C@H](NC(=O)c1nc[nH]c1C(=O)N[C@@H](Cc1ccccc1)C(=O)OC(C)(C)C)c1ccccc1	-7	50*	-14	25	30	20	-4	/
COc1cc(/C=C(\C#N)C(N)=O)ccc1OS(=O)(=O)c1ccc(C)cc1	0	6	-17	24	2	6	/	/
O=C(CCN1C(=O)CC1c1ccco1)N1CCOCC1 (stereo not drawn)	0	/	-19	8	-3	-3	/	/
CC(C)(C)c1ccc(CSc2ccc(S(=O)(=O)N3CCOCC3)cn2)cc1	-8	-1	8	-2	4	8	/	/
CC(C)C1C(C#N)=C(N)Oc2n[nH]c(-c3ccc4ccccc4c3)c21 (stereo not drawn)	3	57*	-2	27	29	-10	63*	50*
Cn1c(=O)n(CCc2ccccc2)c(=O)c2c1nc1n2CCCN1CCc1ccccc1	10	65*	-9	0	69*	8	-4	/
CC(=O)NC(C)(c1ccccc1)c1nc(-c2ccc(N(C)C)cc2)cs1 (stereo not drawn)	3	/	-6	5	1	-17	/	/
CCOc1ccc(S(=O)(=O)NCc2cccnc2)cc1NC(=O)c1ccccc1	3	/	6	9	-25	-28	/	/
O=c1[nH]c(=O)n(CCc2ccc(F)cc2)c(O)c1C=NCc1ccc2c(c1)OCO2	1	80*	-9	14	31	16	6	/
COc1ccc(Cl)c2sc(NC(=O)C3=COCCO3)nc12	-4	54*	14	-44	-78	-55	24	/
O=c1[nH]c(=S)c2[nH]c(=S)n(-c3ccccc3)c2[nH]1	-31	/	16	-9	-3	-4	/	/
CCCCNc1cc(C)nc(NCc2ccccc2)n1	10	67*	-14	17	36	4	60*	39*
COc1ccc(N2CCN(S(=O)(=O)c3cc4c(cc3C)N(C(C)=O)CCO4)CC2)cc1	-3	24	-8	11	5	7	/	/
CCCCCCn1nc(C(=O)N(CCOC)c2c(N)n(CCCC)c(=O)[nH]c2=O)c2ccccc2c1=O	-4	-10	-11	-6	8	14	/	/
O=C(NCc1cccnc1)c1c(O)c2cccc3c2n(c1=O)CCC3	2	71*	-18	-60	16	27	45*	31
SMILES	ABHD5 PLIN5 PPI	Mdm2 MdmX PPI	KKLEB tox	CF NFkB inh	Peg3 prom inh	HIF-2a block	Mdm2-MdmX conf	FLuc counter
CN1CCN(c2ccc(Cl)cc2NC(=O)/C=C/c2ccc(F)cc2)CC1	15	52*	-22	32	22	3	14	/
COc1ccccc1N1C[C@@H]2C[C@@H](c3ccco3)N3CCC[C@@]23C1=O	6	-13	12	-10	13	14	/	/
COC(=O)c1sc2nc(CSc3ccc(Br)cc3)[nH]c(=O)c2c1C	0	6	6	5	-6	13	/	/
CNC(=O)N(C1=NCC(C)(C)S1)c1ccc(F)c(Cl)c1	5	55*	-30	40	24	11	34	82*
CC(C)(c1ccccc1)c1ccc(OCCCNCCO)cc1	11	54*	-5	5	45	11	37	/
Cc1ccc(Nc2nc(N/N=C\c3ccc4c(c3)OCO4)nc(N3CCOCC3)n2)cc1	-6	65*	-21	3	46	8	57*	78*
FC(F)(F)c1nnc2c(Sc3ccccc3)nc3ccc(Cl)cc3n12	3	97*	-90*	96*	62*	34	99*	21
CCOc1ccc(C)cc1S(=O)(=O)n1cnc2ccccc21	9	52*	-28	10	37	22	61*	45*
COc1nnc(-c2ccc(N3CCCCC3)c(NC(=O)C3CCCCC3)c2)c2ccccc12	-2	90*	-5	-4	14	10	29	/
COc1ccc2[nH]c3c(c2c1)CCN1C(=O)C(CC(=O)NCCCN(C)C)C[C@H](C(=O)N2CCCCC2)[C@@]31CCc1ccccc1 (stereo partly drawn)	-1	33	-4	6	28	-8	/	/
CCOC(=O)N1CCN(S(=O)(=O)c2ccc(C(=O)Nc3nc4c(s3)CC(C)CC4)cc2)CC1 (stereo not drawn)	4	78*	-62*	38	34	1	21	/
CCCN(CCC)C1=CC(=[N+]2CCCC2)CC(C)(C)C1	-1	52*	3	10	-4	10	42*	58*
N#CCC(=O)N/N=C/c1cn(Cc2ccccc2C#N)c2ccccc12	-8	23	0	-8	16	7	/	/
CCOC(=O)[C@]12CCCC=C1N(CCC1=CCCCC1)C(=O)[C@H](CC(=O)NCc1cccc(C(F)(F)F)c1)C2	7	/	/	/	/	1	/	/
